Laboratory results published in PubChem BioAssay AID651956 (Broad Institute, 2012).
Entries with a potency or affinity are not part of this list. Results filed as inconclusive are left out. Calls of active or inactive are those of the source.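 How the source made its calls: active means in every test run, a fitted half-maximal concentration for signal decrease at or below twice the highest tested concentration; inconclusive means runs disagree, flat 30 to 70% decrease, or poor fit; inactive means the rest.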

Experiment: miR-122 activators in hepatoma reporter cells, dose response, cell-based, Huh7 psiCHECK-miR122, Renilla luciferase, cherry-picked (AID 651956);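 further: Renilla luciferase from a miR-122 sensor reporter so lower signal means miR-122 activation; 0% = median neutral control wells and -100% = median positive control wells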
Conditions: 48 h; series mostly up to 35 µM; activity change, negative = signal decrease: at the top concentration

Activity change, negative = signal decrease, inactive:
CCCC(=O)Nc1ccc2c(c1)C(=O)N(C)[C@@H]1CC[C@H](CC(=O)Nc3cn(C)nc3C)O[C@@H]1CO2 -22.3%
C[C@H]1CN([C@@H](C)CO)S(=O)(=O)c2ccc(-c3ccccc3F)cc2O[C@@H]1CN(C)Cc1cccnc1 -53.4%
COC(=O)C[C@@H]1CC[C@H]2[C@@H](COc3ccc(NC(=O)Nc4ccccc4C)cc3C(=O)N2C)O1 13.5%
Cc1cc(C(=O)Nc2ccc3c(c2)C(=O)N(C)[C@@H]2CC[C@@H](CC(=O)N[C@H](C)c4ccccc4)O[C@H]2CO3)no1 8.39%
COC(=O)C[C@H]1CC[C@H]2[C@H](COc3ccc(NC(=O)c4cccc(F)c4)cc3C(=O)N2C)O1 220%
CCCNC(=O)Nc1ccc2c(c1)C(=O)N(C)[C@@H]1CC[C@@H](CC(=O)NCC3CCCCC3)O[C@H]1CO2 71.2%
C[C@@H]1CN([C@H](C)CO)S(=O)(=O)c2ccc(C3=CCCCC3)cc2O[C@@H]1CN(C)C(=O)Nc1ccc2c(c1)OCO2 -88.8%
C/C=C/c1ccc([C@@H]2[C@H](CO)N[C@H]2CN(CC(C)C)C(=O)c2ccccn2)cc1 80%
CN1C(=O)c2cc(NC(=O)c3ccc4c(c3)OCO4)ccc2OC[C@@H]2O[C@@H](CC(=O)O)CC[C@@H]21 155%
COc1cc(N)c(Cl)cc1NC(=O)c1ccccc1 -28%
Cc1cc(C(=O)Nc2ccc3c(c2)C(=O)N(C)[C@H]2CC[C@@H](CC(=O)N[C@@H](C)c4ccccc4)O[C@H]2CO3)no1 108%
NC(=O)c1csc(-c2ccncc2)n1 38.7%
CCNC(=O)Nc1ccc2c(c1)C(=O)N(C)[C@H]1CC[C@H](CC(=O)NCCOC)O[C@@H]1CO2 -20.9%
CN1C(=O)c2cc(NC(=O)C3CC3)ccc2OC[C@@H]2O[C@H](CC(=O)NCCN3CCCC3)CC[C@H]21 89.1%
CCNC(=O)Nc1ccc2c(c1)C(=O)N(C)[C@H]1CC[C@H](CC(=O)NCCN3CCCC3)O[C@@H]1CO2 16.7%
CSc1cccc(NS(=O)(=O)c2ccccc2)c1 535%
C[C@@H]1CN([C@@H](C)CO)C(=O)c2cccc(NC(=O)c3ccc(-c4nccs4)cc3)c2O[C@H]1CN(C)Cc1ccc2c(c1)OCO2 28.6%
C[C@@H]1CN([C@@H](C)CO)S(=O)(=O)c2ccc(C#Cc3ccccc3F)cc2O[C@H]1CN(C)C(=O)c1ccc2c(c1)OCO2 -53.2%
CC(C)C(=O)Nc1ccc2c(c1)C(=O)N(C)[C@H]1CC[C@H](CC(=O)O)O[C@H]1CO2 115%
COc1cc(NC(=O)c2c(F)c(F)c(F)c(F)c2F)c(OC)cc1Cl -102%
Cc1cccc(NC(=O)C[C@H]2CC[C@H]3[C@@H](COc4ccc(NC(=O)NC(C)C)cc4C(=O)N3C)O2)c1 -16.5%
C/C=C/c1ccc([C@H]2[C@@H](CO)N(C(=O)CC)[C@H]2CNC(=O)CC)cc1 7.81%
CC(C)C(=O)Nc1ccc2c(c1)C(=O)N(C)[C@@H]1CC[C@@H](CC(=O)N[C@H](C)c3ccccc3)O[C@@H]1CO2 -36.3%
COc1cccc(CNC(=O)C[C@H]2CC[C@@H]3[C@H](COc4ccc(NC(C)=O)cc4C(=O)N3C)O2)c1 -32.5%
